Source: ChEMBL document CHEMBL3988442, “University of Dundee, Small-Polar-MMV Screening Library” (2021)
The campaign covered roughly 66,000 compounds. About 960 (1.5%) showed an effect of 50% or more. For the sample, strong results were picked, then their nearest neighbours and some compounds at random.

Test system: Trypanosoma brucei
Assay: Trypanosoma brucei 72 hour study
Assay type: functional, organism-based
Parameters: scale not given: in the data most compounds retested in dose-response had high values

In the case of O=C(O)C(F)(F)F.O=C([C@H]1C[C@H]2OCC[C@H]2N(Cc2ccc(F)cc2)C1)N1CCCCO1, the “Percent Effect” value (30.3 µM, […]) was -288.9%.

In the case of Cc1ccc(CNC(=O)NCc2nccn2C)c(OC(C)(C)C)c1, the “Percent Effect” value (30 µM, 30.03 µM) was -10.65%.

Cc1ccc(CNCc2nccn2C)c(OC(C)(C)C)c1 was tested, and the “Percent Effect” value (30 µM, 30.03 µM) was -9.651%.

In the case of CCn1ccnc1CNCc1ccc(C)cc1OC(C)(C)C, the “Percent Effect” value (30 µM, 30.03 µM) was 59.89%.

With Cl.c1nc(N2CCOCC2)ncc1-c1cncn1CCCN1CCCCC1 the “Percent Effect” value (30.3 µM, […]) was -26.24%.

For CCn1cc(NC(=O)NCC(O)COc2ccccc2)cn1 (stereo not drawn), the “Percent Effect” value (10 µM) was 2.207%.

For CN1CCCCC1c1ncc2c(n1)CCN(Cc1ccc(F)cc1)C2 (stereo not drawn), the “Percent Effect” value (30.3 µM, […]) was 42.96%.

With CN1CCCCC1c1ncc2c(n1)CCN(CCCc1ccccc1)C2 (stereo not drawn) the “Percent Effect” value (30.3 µM, […]) was 98.5%.

For COc1ccc(CN2CCc3nc(C4CCCCN4C)ncc3C2)cc1 (stereo not drawn), the “Percent Effect” value (30 µM, 30.03 µM) was -5.648%.

CN1CCCCC1c1ncc2c(n1)CCN(Cc1ccccc1Cl)C2 (stereo not drawn) was tested, and the “Percent Effect” value (30 µM, 30.03 µM) was -6.551%.

CN1CCCCC1c1ncc2c(n1)CCN(Cc1ccc(Cl)c(F)c1)C2 (stereo not drawn) was tested, and the “Percent Effect” value (30.3 µM, […]) was 88.41%.

For Cc1ncc2c(n1)CN(CCCc1ccccc1)CC2, the “Percent Effect” value (30.3 µM, […]) was 13.17% and the “Percent Effect” value (10 mM, 10 mM as filed; unlikely as a test dose) was -28.02%.

For O=C(C1CCOCC1)N1C[C@H]2CCC[C@@]2(COc2ccccn2)C1.O=C(O)C(F)(F)F, the “Percent Effect” value (30 µM, 30.03 µM) was 15.32%.

For Cl.Cn1nc(C2CCCN(Cc3cc(F)cc(F)c3)C2)c2nccnc21 (stereo not drawn), the “Percent Effect” value (30.3 µM, […]) was 30.77%.

With CCNC(=O)[C@@H]1C[C@H](N)CN1C1CCN(c2ccccc2OC)CC1 the “Percent Effect” value (30.3 µM, […]) was 99.36%.

In the case of CNC(=O)[C@@H]1C[C@@H](N)CN1C1CCN(c2ccccc2F)CC1, the “Percent Effect” value (30.3 µM, […]) was 11.28%.

With CNC(=O)[C@@H]1C[C@@H](N)CN1C1CCN(Cc2ccccn2)CC1 the “Percent Effect” value (30.3 µM, […]) was -17.78%.

In the case of O=C(NCCCn1nc2ccccn2c1=O)Nc1ccccc1, the “Percent Effect” value (30.3 µM, […]) was -36.69%.

For Cc1ccc(-n2c(C)nnc2SCC(O)COCc2ccco2)cc1 (stereo not drawn), the “Percent Effect” value (30.3 µM, […]) was 100%.

For OC(COCc1ccco1)CN1CCC(Cn2cccn2)CC1 (stereo not drawn), the “Percent Effect” value (30 µM, 30.03 µM) was -22.56%.

For OC(COCc1ccco1)CSc1nnc2ccccn12 (stereo not drawn), the “Percent Effect” value (30.3 µM, […]) was -18.97%.

OC(COc1ccccc1)CN1CCC(c2ccn[nH]2)CC1 (stereo not drawn) was tested, and the “Percent Effect” value (30 µM, 30.03 µM) was -29.13%.

With N#Cc1ccc(OCC(O)CN2CCC(c3ccn[nH]3)CC2)cc1 (stereo not drawn) the “Percent Effect” value (10 µM) was 5.752%.

With OC(COc1ccc(F)cc1)CN1CCC(c2ccn[nH]2)CC1 (stereo not drawn) the “Percent Effect” value (10 µM) was 90.5%.

For CN1[C@H](Cn2cccn2)C[C@@H]2CN(Cc3cccs3)CC[C@@H]21.O=C(O)C(F)(F)F.O=C(O)C(F)(F)F.O=C(O)C(F)(F)F, the “Percent Effect” value (30.3 µM, […]) was -3.772%.

With CN(C)CCn1c([C@H]2CCCO2)cc2cccnc21 the “Percent Effect” value (30.3 µM, […]) was 1.858%.

In the case of O=C(O)C(F)(F)F.O=S(=O)(C1CC1)N1CC[C@]2(C[C@@H](Oc3ncccc3F)CO2)C1, the “Percent Effect” value (30 µM, 30.03 µM) was 13.6%.

In the case of CCc1cnc(N2CC[C@@H]3CN(CCC(C)C)S(=O)(=O)[C@@H]3CC2)nc1.O=C(O)C(F)(F)F, the “Percent Effect” value (30.3 µM, […]) was 50.26%.

For CC(C)CN1C[C@H]2CCN(c3ncccn3)CC[C@H]2S1(=O)=O.O=C(O)C(F)(F)F, the “Percent Effect” value (30 µM, 30.03 µM) was 7.131%.

In the case of Cc1cnc(N2CC[C@@H]3CN(CCC(C)C)S(=O)(=O)[C@@H]3CC2)nc1, the “Percent Effect” value (30.3 µM, […]) was 13.68%.

COc1ccccc1OCCc1cc(C2CCNC2)n[nH]1.Cl.Cl (stereo not drawn) was tested, and the “Percent Effect” value (30.3 µM, […]) was -27.23%.

With CC(=O)N1CCN(C)CC(COCc2ccccc2)C1 (stereo not drawn) the “Percent Effect” value (30.3 µM, […]) was 18.55%.

In the case of CC(C)(C)C(=O)N1CCC(COCc2ccccc2)C1 (stereo not drawn), the “Percent Effect” value (30.3 µM, […]) was 100.1%.

For Cc1cnc(C(=O)N2CCC(COCc3ccccc3)C2)cn1 (stereo not drawn), the “Percent Effect” value (30.3 µM, […]) was -6.003%.

For Cc1nn(C)c2c(=O)n(CC(=O)NCc3ccccn3)ccc12, the “Percent Effect” value (30 µM, 30.03 µM) was -0.211%.

For CC(C)C(O)CCNC(=O)Nc1cc(F)ccc1-n1cccn1 (stereo not drawn), the “Percent Effect” value (30.3 µM, […]) was 88.94%.

For CC(C)C(CCO)NC(=O)Nc1cc(F)ccc1-n1cccn1 (stereo not drawn), the “Percent Effect” value (30.3 µM, […]) was -14.63%.

For C[S+]([O-])CCNC(=O)Nc1cc(F)ccc1-n1cccn1 (stereo not drawn), the “Percent Effect” value (30.3 µM, […]) was -162.3%.

With CN(CCO)C[C@@H]1CN(C2CCN(c3ccccc3Cl)CC2)C[C@@H]1CO the “Percent Effect” value (30 µM, 30.03 µM) was 13.3%.

In the case of CC1CN(Cc2cccnc2)CCN1c1ccc2nncn2n1 (stereo not drawn), the “Percent Effect” value (30.3 µM, […]) was 7.126% and the “Percent Effect” value (10 mM, 10 mM as filed; unlikely as a test dose) was -16.61%.

With CC1CN(CC(=O)NC2CCCC2)CCN1c1ccc2nncn2n1 (stereo not drawn) the “Percent Effect” value (30 µM, 30.03 µM) was -13.42%.

With COc1cccc(CN2CCN(c3ccc4nncn4n3)C(C)C2)c1 (stereo not drawn) the “Percent Effect” value (30 µM, 30.03 µM) was 97.2%.

With CC1CN(CC2CCCC2)CCN1c1ccc2nncn2n1 (stereo not drawn) the “Percent Effect” value (30 µM, 30.03 µM) was 98.48%.

In the case of CC1CN(Cc2cccc(C#N)c2)CCN1c1ccc2nncn2n1 (stereo not drawn), the “Percent Effect” value (30 µM, 30.03 µM) was -20.22%.

CC1CN(CC2CCCCC2)CCN1c1ccc2nncn2n1 (stereo not drawn) was tested, and the “Percent Effect” value (30 µM, 30.03 µM) was -45.41%.

For CC(C)(C)c1nc(CNC(=O)N2CCc3ccccc3C2CO)no1 (stereo not drawn), the “Percent Effect” value (30.3 µM, […]) was 6.013%.

With Cc1cc(C(=O)N2CCOC(c3nc(C(C)C)n[nH]3)C2)c(C)s1 (stereo not drawn) the “Percent Effect” value (30.3 µM, […]) was 17.14%.

In the case of CC(C)(CO)Nc1cc(-c2cn[nH]c2)ncn1.Cl, the “Percent Effect” value (30.3 µM, […]) was -11.12%.

Cc1cc(-c2cnc(N3CCC(O)CC3)nc2-c2cccnc2C)on1 was tested, and the “Percent Effect” value (30.3 µM, […]) was -31.41%.

Cc1cc(-c2cnc(N3CCCC(C)C3)nc2-c2cccnc2C)on1.Cl (stereo not drawn) was tested, and the “Percent Effect” value (30.3 µM, […]) was 58.57%.

Cc1cc(-c2cnc(N3CCOCC3)nc2-c2cccnc2C)on1 was tested, and the “Percent Effect” value (30.3 µM, […]) was -10.3%.

With Cc1cc(-c2cnc(N3CCNC(=O)C3)nc2-c2cccnc2C)on1 the “Percent Effect” value (30 µM, 30.03 µM) was 16.74%.

For Cc1cc(-c2cnc(N3CCCC(C)C3)nc2C(C)C)on1 (stereo not drawn), the “Percent Effect” value (30.3 µM, […]) was -16.22%.

With Cc1cc(-c2cnc(N3CCCCCC3)nc2-c2cccnc2C)on1 the “Percent Effect” value (30.3 µM, […]) was 55.42%.

For Cc1ccc(-c2ccnc(NC(c3ncccc3C)C3CC3)n2)c(C)n1 (stereo not drawn), the “Percent Effect” value (30 µM, 30.03 µM) was -69.26%.

For CC(=O)N1CCO[C@@H]2CN(Cc3ccccc3F)C[C@@H]2C1.O=C(O)C(F)(F)F, the “Percent Effect” value (30.3 µM, […]) was -73.74%.

O=C1OCCN1CC(=O)N1C[C@H]2CC[C@@H]1CN(Cc1cscn1)C2 was tested, and the “Percent Effect” value (30 µM, 30.03 µM) was -38.65%.

CNc1ccc(C(=O)N(C)Cc2ccc3ccccc3n2)cn1 was tested, and the “Percent Effect” value (30.3 µM, […]) was 5.672%.

With COc1ncccc1C(=O)N1CC[C@]2(C[C@@H](Oc3cccnc3)CO2)C1.O=C(O)C(F)(F)F.O=C(O)C(F)(F)F the “Percent Effect” value (30 µM, 30.03 µM) was 55.04%.

Cn1ccnc1C(=O)N1CCC2(CC1)CC(Oc1cccnc1)CO2.O=C(O)C(F)(F)F (stereo not drawn) was tested, and the “Percent Effect” value (30 µM, 30.03 µM) was 24.28%.

In the case of COc1ncccc1C(=O)N1CCC2(CC1)CC(OC)CO2.O=C(O)C(F)(F)F (stereo not drawn), the “Percent Effect” value (30.3 µM, […]) was -51.01%.
